Among all 5,500 compounds or so, about 2,000 (36%) were called active. Another 18% or so got no clear call; they are omitted. Rule as the data show it: active = normalized growth mostly below about 0.91 (no sharp cut-off); inconclusive = no clear call, values can overlap the other calls; inactive = mostly above about 0.92. The list shows a part of the results.
Assay: chemical genetic growth profiling, strain panel (AID 1159580);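 also: tested at 20 µM; growth read once vehicle control cultures reached saturation at 30 °C; 1 = growth at the plate median or of vehicle wells; lower values mean less growth of the strain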
Conditions: S. cerevisiae deletion strains, growth OD
[1] = locus YAR019C, strain CDC15, hits give low values
[2] = locus YBL105C, strain PKC1, hits give low values
[3] = locus YBR135W, strain CKS1, hits give low values
[4] = locus YBR136W, strain MEC1, hits give low values
[5] = locus YBR160W, strain CDC28, hits give low values
[6] = locus YDL017W, strain CDC7, hits give low values
[7] = locus YDL028C, strain MPS1, hits give low values
[8] = locus YDL101C, strain DUN1, hits give low values
[9] = locus YDL108W, strain KIN28, hits give low values
[10] = locus YDL132W, strain cdc53, hits give low values
[11] = locus YDL214C, strain PRR2, hits give low values
[12] = locus YDR052C, strain DBF4, hits give low values
[13] = locus YDR054C, strain cdc34, hits give low values
[14] = locus YDR226W, strain ADK1, hits give low values
[15] = locus YDR477W, strain SNF1, hits give low values
[16] = locus YER123W, strain YCK3, hits give low values
[17] = locus YER133W, strain GLC7, hits give low values
[18] = locus YFL009W, strain cdc4, hits give low values
[19] = locus YFL029C, strain CAK1, hits give low values
[20] = locus YFR003C, strain YPI1, hits give low values
[21] = locus YFR019W, strain FAB1, hits give low values
[22] = locus YFR028C, strain CDC14, hits give low values
[23] = locus YGR040W, strain KSS1, hits give low values
[24] = locus YGR052W, strain FMP48, hits give low values
[25] = locus YGR092W, strain DBF2, hits give low values
[26] = locus YHR030C, strain SLT2, hits give low values
[27] = locus YHR079C, strain IRE1, hits give low values
[28] = locus YHR082C, strain KSP1, hits give low values
[29] = locus YHR205W, strain SCH9, hits give low values
[30] = locus YIL147C, strain SLN1, hits give low values
[31] = locus YJL095W, strain BCK1, hits give low values
[32] = locus YJL128C, strain PBS2, hits give low values
[33] = locus YJL157C, strain FAR1, hits give low values
[34] = locus YJR016C, strain ILV3, hits give low values
[35] = locus YJR066W, strain TOR1 (second series), hits give low values
[36] = locus YJR066W, strain TOR1, hits give low values
[37] = locus YKL048C, strain ELM1, hits give low values
[38] = locus YKL067W, strain YNK1, hits give low values
[39] = locus YKL101W, strain HSL1, hits give low values
[40] = locus YKL193C, strain SDS22, hits give low values
[41] = locus YKL203C, strain TOR2, hits give low values
[42] = locus YLR113W, strain HOG1, hits give low values
[43] = locus YLR133W, strain CKI1, hits give low values
[44] = locus YLR403W, strain SFP1, hits give low values
[45] = locus YML070W, strain DAK1, hits give low values
[46] = locus YMR001C, strain CDC5, hits give low values
[47] = locus YMR205C, strain PFK2 (second series), hits give low values
[48] = locus YMR277W, strain FCP1, hits give low values
[49] = locus YNL006W, strain LST8, hits give low values
[50] = locus YNL020C, strain ARK1, hits give low values
[51] = locus YNL161W, strain CBK1, hits give low values
[52] = locus YNL183C, strain NPR1, hits give low values
[53] = locus YNL207W, strain RIO2, hits give low values
[54] = locus YNL222W, strain SSU72, hits give low values
[55] = locus YNL307C, strain MCK1 (second series), hits give low values
[56] = locus YOL078W, strain AVO1, hits give low values
[57] = locus YOL136C, strain PFK27, hits give low values
[58] = locus YOR061W, strain CKA2, hits give low values
[59] = locus YOR119C, strain RIO1, hits give low values
[60] = locus YOR231W, strain MKK1, hits give low values
[61] = locus YOR329C, strain SCD5, hits give low values
[62] = locus YPL031C, strain PHO85, hits give low values
[63] = locus YPL153C, strain RAD53, hits give low values
[64] = locus YPL204W, strain HRR25, hits give low values
[65] = locus YPL209C, strain IPL1, hits give low values
[66] = locus YPL256C, strain CLN2, hits give low values
[67] = locus YPR025C, strain CCL1, hits give low values
[68] = locus YPR106W, strain ISR1, hits give low values
[69] = locus YPR111W, strain DBF20, hits give low values
[70] = strain NNK1, hits give low values
[71] = strain TSCII, hits give low values

Measured: normalized growth

N/C(=N/OC(=O)c1ccccc1Cl)c1cccc(CS(=O)(=O)c2ccc(Cl)cc2)c1
active: [66] 1.2 [resistant]
inactive: [1] 0.993 | [2] 0.975 | [3] 0.981 | [4] 0.986 | [5] 0.981 | [6] 0.984 | [7] 0.991 | [8] 0.982 | [9] 0.986 | [10] 0.984 | [11] 1.04 | [12] 0.981 | [13] 0.984 | [14] 0.981 | [15] 0.997 | [16] 0.995 | [17] 1 | [18] 0.98 | [19] 0.985 | [20] 0.977 | [21] 1.01 | [22] 0.99 | [23] 1 | [24] 1.02 | [25] 0.974 | [26] 1.12 | [27] 1.09 | [28] 1.13 | [29] 0.984 | [30] 0.988 | [31] 0.973 | [32] 0.985 | [33] 1.01 | [34] 0.999 | [35] 0.982 | [36] 1.07 | [37] 0.996 | [38] 1.01 | [39] 1.01 | [40] 0.983 | [41] 1.07 | [42] 0.996 | [43] 1.02 | [44] 0.987 | [45] 1.02 | [46] 0.986 | [47] 1 | [48] 0.99 | [49] 0.994 | [50] 1.02 | [51] 0.988 | [52] 1.04 | [53] 0.98 | [54] 0.981 | [55] 0.968 | [56] 0.986 | [57] 1.03 | [58] 1.01 | [59] 1.08 | [60] 1.01 | [61] 0.994 | [62] 1.01 | [63] 0.994 | [64] 1 | [65] 0.981 | [67] 0.988 | [68] 1 | [69] 0.988 | [70] 0.99 | [71] 0.988

Cc1nn(Cc2cccc(C(=O)O/N=C(/N)c3ccc(Cl)cc3)c2)c(C)c1Br
inactive: [1] 0.982 | [2] 0.978 | [3] 0.971 | [4] 0.977 | [5] 0.973 | [6] 0.974 | [7] 0.981 | [8] 0.987 | [9] 0.972 | [10] 0.979 | [11] 0.972 | [12] 0.98 | [13] 0.973 | [14] 0.978 | [15] 0.915 | [16] 0.929 | [17] 0.953 | [18] 0.965 | [19] 0.991 | [20] 0.982 | [21] 0.974 | [22] 0.962 | [23] 0.93 | [24] 1.03 | [25] 0.978 | [26] 1.01 | [27] 1.1 | [28] 1.07 | [29] 0.999 | [30] 0.984 | [31] 0.932 | [32] 1.01 | [33] 0.985 | [34] 0.977 | [35] 0.954 | [36] 1.08 | [37] 0.968 | [38] 0.958 | [39] 0.924 | [40] 0.98 | [41] 1.02 | [42] 0.915 | [43] 0.972 | [44] 0.93 | [45] 0.947 | [46] 0.983 | [47] 0.965 | [48] 0.973 | [49] 0.99 | [50] 0.972 | [51] 0.984 | [52] 0.997 | [53] 0.984 | [54] 0.979 | [55] 1 | [56] 0.977 | [57] 0.955 | [58] 0.955 | [59] 1.01 | [60] 0.927 | [61] 0.98 | [62] 0.929 | [63] 0.81 | [64] 0.942 | [65] 0.987 | [66] 1.03 | [67] 0.978 | [68] 0.99 | [69] 0.995 | [70] 0.998 | [71] 0.987
